Source: PubChem BioAssay
Only some compounds are listed: those with a hit (about 3.5% of all), similar ones and a draw of the others.
UHRF1 MBD2 ctr – UHRF1 methylated DNA binding inhibitors, primary screen, counter-screen for MBD2 inhibitor project, biochemical, TR-FRET, human UHRF1, single concentration; AID 687016, 2013; E3 ubiquitin-protein ligase UHRF1 (Homo sapiens), Q96T88; actives 0.75% (n = 370,000); UHRF1 binding to methylated oligo; inhibition, % at 4.4 µM;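 note: UHRF1 SRA domain binding a hemimethylated CpG hairpin DNA probe; 0% = median of test compound wells and 100% = reference inhibitor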
MBD2 DNA inh – inhibitors of MBD2 binding to methylated DNA, primary screen, biochemical, TR-FRET, DNA-binding domain, human; Methyl-CpG-binding domain protein 2 (Homo sapiens), Q9UBB5; MBD2 binding to methylated oligonucleotide; inhibition, % at 4.4 µM; actives 0.31% (n = 370,000); in the data active = inhibition above about 13%
Target sequence (Q9UBB5 whole entry, looked up, the tested form may be a part): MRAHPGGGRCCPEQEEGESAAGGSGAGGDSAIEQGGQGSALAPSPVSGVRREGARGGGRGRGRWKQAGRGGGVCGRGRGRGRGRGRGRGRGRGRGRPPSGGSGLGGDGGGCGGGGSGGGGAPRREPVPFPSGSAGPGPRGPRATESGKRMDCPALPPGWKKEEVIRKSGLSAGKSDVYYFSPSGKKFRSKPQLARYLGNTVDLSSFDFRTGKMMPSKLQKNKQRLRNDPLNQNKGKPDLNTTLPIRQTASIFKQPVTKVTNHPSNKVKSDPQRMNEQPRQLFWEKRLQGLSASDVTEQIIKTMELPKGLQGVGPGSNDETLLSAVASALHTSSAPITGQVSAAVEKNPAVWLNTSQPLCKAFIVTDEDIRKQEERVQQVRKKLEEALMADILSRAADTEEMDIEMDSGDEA
PG9 binder – binders of HIV-1 gp120 antibody PG9, primary screen, biochemical, TR-FRET. HIV-1 gp120 / PG9 antibody interaction. TR-FRET gp120-PG9 antibody binding. inhibition, % at 6.7 µM. actives 0.43% (n = 360,000). AID 624416, 2012; in the data active = inhibition above about 8.5%
DNMT1 block – human DNMT1 methyltransferase inhibitors, primary screen, biochemical, molecular beacon, fluorescence, HinP1I cleavage, uHTS | actives 0.83% (n = 360,000) | AID 588458, 2011 | inhibition (reported as % activation of signal), % at 10 µM; in the data active = inhibition above about 50%
rCAG RNA binder – binders of r(CAG) RNA repeats, primary screen, biochemical, fluorescence; r(CAG) RNA repeat, TO-PRO-1 dye displacement fluorescence; inhibition, % at 3 µM; actives 1.3% (n = 370,000); AID 651821, 2012;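 active = inhibition above the plate cutoff, the mean of all test compounds on that plate plus 3 SD, cut at about 35% in these data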;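 note: 0% = DMSO alone and 100% = 100 µM mitoxantrone as full dye displacement; higher means more dye released from RNA so lower well fluorescence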
LEDGF integ inh – blockers of LEDGF/p75-dependent integrase strand transfer – biochemical, TR-FRET, high throughput, primary screen | TR-FRET IN-LEDGF/p75 DNA integration, Eu/Cy5 | inhibition, % at 3.7 µM | actives 0.64% (n = 370,000) | AID 743269, 2014;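 active = inhibition above the screen-wide mean plus 3 SD, cut at about 13% in these data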;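 note: signal is the Cy5 over europium emission ratio at 671 and 618 nm; 0% = plate median of compound wells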
UHRF1 DNA bind – UHRF1 methylated DNA binding inhibitors, counter-screen for MBD2 inhibitor project, biochemical, TR-FRET, human UHRF1; shares compounds with MBD2 DNA inh; UHRF1 binding to methylated oligonucleotide; inhibition, % at 4.4 µM; actives 25% (n = 1,000); AID 720530, 2013;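 note: UHRF1 SRA domain binding a labeled hemimethylated CpG hairpin DNA; 0% = vehicle only and 100% = reference inhibitor with vehicle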
MBD2 DBD conf – inhibitors of MBD2 binding to methylated DNA, confirmation, biochemical, TR-FRET, DNA-binding domain, human | inhibition, % at 4.4 µM | TR-FRET MBD2-DBD binding to methylated oligonucleotide | AID 720531, 2013 | actives 26% (n = 1,000) | shares compounds with MBD2 DNA inh; in the data active = inhibition above about 14%
Active calls of the source: *; · = no result shown. Cut-off read from the data, not from the text of the source, unless noted: active = inhibition above about 21%; inactive = the rest.

SMILES	UHRF1 MBD2 ctr	MBD2 DNA inh	PG9 binder	DNMT1 block	rCAG RNA binder	LEDGF integ inh	UHRF1 DNA bind	MBD2 DBD conf
Cc1ccc(C(=O)N2CCC[C@@H]2C(=O)N2CCC[C@H]2C(=O)NCc2ccccc2)cc1	-1.3	2.0	0.6	·	-1.9	1.3	·	·
O=C(C1=C(O)C(=O)N(CCCn2ccnc2)C1c1ccccc1)c1ccco1 (configuration not stated)	·	·	·	-0.5	·	·	·	·
COC(=O)C[C@@H]1CC[C@H](NC(=O)c2cnccn2)[C@@H](CO)O1	-1.3	-1.4	0.0	·	2.6	-0.7	·	·
O=C(C(=O)N1CCC(CNS(=O)(=O)c2ccccc2OC(F)(F)F)CC1)c1cccs1	27.0*	27.8*	0.6	·	1.2	2.6	7.8	3.3
Cc1ccccc1CC1(CO)CCCN(C(=O)CCN2CCCO2)C1 (configuration not stated)	2.4	16.0*	-1.3	-2.6	-2.3	4.9	4.4	3.3
O=C(COC(=O)c1ccccc1O)Nc1cccc2ccccc12	16.7	14.3*	0.9	37.1	0.2	-0.7	9.0	1.6
Cc1ccc(S(=O)(=O)NCCC(=O)NNC(=O)COc2ccc(Br)cc2)cc1C	-0.9	0.1	6.8	0.9	4.8	-2.7	·	·
O=C1C(=O)N(Cc2cccnc2)C(c2cccc([N+](=O)[O-])c2)/C1=C(\O)c1ccc2c(c1)OCCO2 (configuration not stated)	-0.1	-4.3	0.0	-1.5	5.4	-2.4	·	·
CCCc1nc2ccccc2c(=O)n1CCc1ccccc1	-1.4	2.9	0.5	4.1	1.8	1.6	·	·
COc1ccc(Cn2c(=O)[nH]c3cc(OC)c(OC)cc3c2=O)cc1	31.1*	16.6*	0.3	6.3	-2.9	0.7	5.5	2.9
COc1ccc(C2/C(=C(/O)c3ccc(F)cc3)C(=O)C(=O)N2CCCN(C)C)cc1 (configuration not stated)	-2.1	-3.3	-1.5	1.0	-2.0	0.4	·	·
CCN(CC)C(=O)c1cc2c(=O)c3cc(F)ccc3oc2nc1C	1.1	19.2*	-2.6	0.6	-3.6	1.8	5.0	5.5
COCC(=O)N[C@H]1C=C[C@@H](CC(=O)NCc2ccccc2OC)O[C@@H]1CO	-1.4	-1.9	-0.9	·	2.3	0.6	·	·
CCOc1cc2c(C#N)c(N3CCOCC3)nc(N)c2c(N)n1	-12.3	-5.2	2.1	17.9	4.5	-0.9	·	·
COc1ccc(-c2cc(-c3nnc(SCC(=O)NC4CCCCC4)n3N)[nH]n2)cc1	2.2	0.7	·	·	0.9	-0.4	·	·
CCOc1ccc(CCNC(=O)c2cc3ccsc3n2C)cc1OCC	2.3	8.5	·	·	3.0	-0.2	·	·
O=C(CNC(=O)Cc1ccccc1)N=Nc1c(O)[nH]c2ccccc12	-5.0	-10.0	-6.3	-1.4	11.1	-2.6	·	·
Cc1cc(=O)[nH]c(SCC(=O)Nc2cccc3ccccc23)c1C#N	·	·	·	-0.4	·	·	·	·
CCCCCCC12C(=Cc3cc(C)ccc31)c1ccccc1C(CC(=O)NCc1ccccc1)N2C(=O)OC (configuration not stated)	54.4*	29.3*	-0.4	·	6.5	6.9	3.8	1.1
S=C(NCCCN1CCOCC1)Nc1ccc(Cl)cc1	-3.8	1.9	2.1	-2.2	-1.4	0.7	·	·
O=[N+]([O-])c1ccc(Nc2nccc(Cl)n2)cc1	-4.9	4.5	0.0	2.1	5.5	0.1	·	·
CCCCOC(=O)C1=C(C)N(C)C(=O)NC1c1cc2c(cc1Br)OCO2 (configuration not stated)	7.4	6.1	0.0	4.0	2.0	3.9	·	·
COc1cc(OC)cc(-c2oc3cccnc3c2C#CCCO)c1	2.2	20.8*	-0.1	-2.0	2.7	0.5	1.7	0.3
COCCN(C(=O)COC(=O)c1cc2c(s1)CCC2)c1c(N)n(Cc2ccccc2)c(=O)[nH]c1=O	95.8*	65.1*	0.0	100.6*	25.9	53.7*	100.1*	91.1*
COc1ccc(-c2nc3ccc(C)cn3c2Cc2ccccc2C(F)(F)F)cc1OC	21.0*	13.7*	-1.4	·	1.7	-1.8	7.9	5.5
SMILES	UHRF1 MBD2 ctr	MBD2 DNA inh	PG9 binder	DNMT1 block	rCAG RNA binder	LEDGF integ inh	UHRF1 DNA bind	MBD2 DBD conf
O=C(NCCCN1CCOCC1)C(=O)NCc1ccc(Cl)cc1	1.4	13.1*	0.8	0.6	-4.5	-0.8	7.4	3.3
C=CCN(c1ccccc1)S(=O)(=O)c1cccc(C(=O)N(CC)CC(=O)Nc2c(F)cccc2F)c1	1.4	-8.5	-1.2	1.3	-3.0	4.7	·	·
O=C(/C=C/c1ccc2ccccc2c1)c1ccoc1	-6.5	20.4*	-1.4	20.9	14.4	1.7	6.7	2.4
CCC1CCc2sc(C(=O)OCC(=O)N(CCOC)c3c(N)n(Cc4ccccc4)c(=O)[nH]c3=O)cc2C1 (configuration not stated)	-1.0	-2.0	2.7	-2.8	8.6	-0.2	·	·
Cc1cc(C)n(C(=O)/C(C#N)=C/N(C)C)n1	5.4	38.7*	-0.9	3.1	0.3	1.9	3.8	5.3
CNC(C)C(=O)NC(C(=O)N1CCCC1C(=O)NNc1ccccc1)C(C)C (configuration not stated)	56.1*	45.5*	0.0	11.1	-3.5	11.4	8.5	2.1
COC(=O)C1C(c2ccccc2)C=CC(c2ccccc2)C1C(=O)O (configuration not stated)	2.0	43.8*	-0.4	-0.2	2.2	1.3	8.0	2.8
O=C(O)c1cccc2c3c([nH]c12)CCCC3	0.5	18.1*	0.0	0.3	0.1	-3.0	5.1	2.5
COC(=O)[C@]12C[C@H](CC(=O)NCc3cccs3)C(=O)N(Cc3ccco3)C1=C[C@H](C(C)C)O[C@@H]2C1CC1	2.7	2.2	·	·	1.3	-0.1	·	·
COc1ccc(Cc2nnc(NC(=O)C3CCCO3)s2)cc1 (configuration not stated)	-1.7	15.3*	1.4	2.8	-1.6	-0.7	11.5	4.2
CN1C2=N[C@@H](c3ccccc3)CC(=O)N2/C(=C\c2ccccc2)[C@H]1c1ccccc1	31.2*	22.0*	·	·	·	11.5	9.0	7.7
